Only some compounds are listed: those with a hit (about 14% of all), similar ones and a draw of the others.
HCMV antiviral – qHTS Assay for inhibitors of the human cytomegalovirus (HCMV) | HFF cells, HCMV-luciferase reporter, 72 h; active compounds read low | activity change, negative = inhibition, % at 57.5 µM | 410,000 tested, 4.5% active; in the data active = activity change below about -60%; inconclusive = no clear call, values can overlap the other calls; inactive = above about -39%
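After 16 h attachment at 37C, HFF cells received test compound and HCMV-luciferase (1 PFU/cell); reporter luminescence read 72 h later, data normalized against buffer-only and known inhibitor Salinomycin.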
Sm TGR block – qHTS Assay for the Inhibitors of Schistosoma Mansoni Peroxiredoxins | purified TGR, DTNB reduction, TNB absorbance 405 nm | Potency, µM (series often up to 114 µM), for the others: at the highest dose activity change, negative = inhibition, usual class: inhibitors | 360,000 tested, 3% active | AID 485364, 2010; note: potency is the fitted concentration of half-maximal effect; nearly all actives have a fitted effect of over 60% in size
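First, TGR (20 nM dispensed) and NADPH were mixed with compound. Second, a 15 min room-temperature incubation followed. Third, further NADPH and then DTNB were added to start the reaction. Finally, TNB absorbance was monitored kinetically.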
Pf growth 96h – Primary qHTS for delayed death inhibitors of the malarial parasite plastid, 96 hour incubation | 320,000 tested, 6.9% active | Potency, µM (doses to about 28.7 µM), inactives show at the highest dose activity change, negative = inhibition, most hits filed as inhibitors | P. falciparum luciferase reporter growth, 96 h; note: potency is the fitted concentration of half-maximal effect
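Readout is luminescence from an integrated firefly luciferase in P. falciparum. Red cells, 2% hematocrit and 0.05% parasitemia final, were cultured with compound through two parasite generations (96 hours) at 37 C, 5% CO2.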
FBPA Giardia inh – qHTS Assay for Inhibitors of Fructose-1,6-bisphosphate Aldolase from Giardia Lamblia. Potency, µM (titrated, usually from 59.6 µM), without a hit: top-dose activity, negative = inhibition, most hits filed as inhibitors. AID 2451, 2010. 290,000 tested, 0.71% active. purified Giardia FBPA. A8B2U2; note: potency is the fitted concentration of half-maximal effect; nearly all actives have a fitted effect of over 55% in size
Target sequence (A8B2U2 whole entry, looked up): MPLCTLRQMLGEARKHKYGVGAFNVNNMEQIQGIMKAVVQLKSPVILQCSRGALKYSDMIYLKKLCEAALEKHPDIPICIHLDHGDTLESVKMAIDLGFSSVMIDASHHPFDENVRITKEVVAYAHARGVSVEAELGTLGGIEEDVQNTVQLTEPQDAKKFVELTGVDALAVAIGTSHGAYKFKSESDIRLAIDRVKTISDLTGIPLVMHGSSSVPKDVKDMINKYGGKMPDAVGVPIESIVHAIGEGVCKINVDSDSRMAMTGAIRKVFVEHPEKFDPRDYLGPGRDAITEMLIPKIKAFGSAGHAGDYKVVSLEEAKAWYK
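Giardia FBPA (40 nM reagent) was preincubated 10 min at RT with compound (up to 57.5 uM final), then substrate plus GAPDH/TPI/NAD/arsenate coupling system with diaphorase/resazurin was added; resorufin fluorescence (525/598 nm) was read after 20 min.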
Pf growth 48h – Primary qHTS for delayed death inhibitors of the malarial parasite plastid, 48 hour incubation; 310,000 tested, 5.9% active; Potency, µM (series often up to 28.7 µM), without a hit: top-dose activity change, negative = inhibition, actives largely listed as inhibitors; P. falciparum luciferase growth in erythrocytes, 48 h; note: potency is the fitted concentration of half-maximal effect
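Luminescence readout; reporter = integrated firefly luciferase in P. falciparum. RBC culture at 2% hematocrit, 0.1% parasitemia final, 37 C/5% CO2; decreased signal taken as growth inhibition.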
Numbers without * were called inactive; ? = inconclusive; / = not tested or not shown; [ ] = another dose, or the depositor's remark. Unless noted, calls come from the whole dose curve; as a rule, active = well fitted curve in the direction sought with a large enough effect; inconclusive = small, poorly fitted or top-dose-only effect, or another doubt; inactive = no such curve, though single readings can be large; an effect the other way counts as inactive or inconclusive. % is set by controls: 0 for no effect and ±100 for the full control effect.

SMILES | HCMV antiviral | Sm TGR block | Pf growth 96h | FBPA Giardia inh | Pf growth 48h
Cc1ccc(N2CC(C(=O)N3CCOCC3)CC2=O)cc1Cl (stereo not drawn) | -10.5 | -9.9% | -1.4% | 9.8% | 0.0%
O=C(O)C1CC=CCC1C(=O)Nc1cccnc1 (stereo not drawn) | -29.5 | -2.9% | 85.6% | 6.0% | 9.28µM*
CCN(c1ccc2c(c1)OCO2)S(=O)(=O)c1cc(Br)cc2c1N(C(C)=O)CC2 | 40.6 | ? | 9.28µM* | -13.7% | ?
CCOCc1cc(=O)[nH]c(SC)n1 | -60.1* | 9.0% | -15.3% | -0.4% | 1.7%
COCCCNc1nccn2ccnc12 | -27.7 | / | / | / | /
COc1ccc(-c2c(C)c3cc(OC(=O)N4CCOCC4)ccc3oc2=O)cc1 | 40.1 | -11.0% | / | / | /
COCCN(Cc1cc2cc(C)ccc2nc1Cl)C(=O)Nc1ccccc1OC | 1.4 | 0.4%[57.1 µM] | 0.5% | 0.4% | ?
CCOC(=O)COc1cc(Br)c(C2NC(=O)NC(C)=C2C(C)=O)cc1OCC (stereo not drawn) | -16.1 | -13.3% | 9.28µM* | 4.9% | /
FC(F)Oc1ccc(NC(=S)Nn2cnnc2)cc1 | 73.0 | -13.9% | 0.0% | -23.9% | -17.4%
Cc1nonc1NC(=O)CSc1nc2c(C)cccc2cc1C#N | -35.1 | -7.6% | 10.4µM* | -5.3% | ?
N#Cc1cccc(-c2ccc3ncnc(NCCN4CCOCC4)c3c2)c1 | / | / | / | -0.6% | /
O=C(NC(=S)Nc1ccc(S(=O)(=O)Nc2nccs2)cc1)c1cccnc1 | -24.3 | 12.6µM* | 69.3% | -20.7% | -1.7%
COc1cc(Br)c(CNCCc2ccc3c(c2)OCO3)cc1OC | 43.5 | -31.3% | 67.8% | ? | ?
CCCCCCCCCC(=O)N1CCN(c2cc3c(cc2F)c(=O)c(C(=O)O)cn3CC)CC1 | -4.1 | -15.2% | ? | -20.2% | ?
CC(=O)c1c(C)[nH]c(C(=O)CSc2nnc(-c3ccc(Cl)cc3)n2CC2CCCO2)c1C (stereo not drawn) | -2.3 | -6.0% | 5.86µM* | -10.8% | /
CN(C)c1ccc(NC(=O)Cn2cc3c(n2)CCCC3)cc1 | -99.1* | -25.5% | ? | -13.8% | ?
Nc1[nH]n2c(=O)cc(-c3ccccc3)nc2c1N=Nc1ccccc1 | -78.7* | 2.5% | ? | 2.7% | ?
COc1ccc(Br)cc1CNC(=O)CN1C(=O)CSc2ccc(S(=O)(=O)N3CCOCC3)cc21 | -20.3 | 4.9% | / | / | /
Cc1ccccc1CN1CCNC(=O)C1CC(=O)NC1CCCCCCC1 (stereo not drawn) | 27.6 | ? | 2.62µM* | 7.0% | ?
COC(=O)c1ccc(C2Nc3c(C)cccc3-c3cc(C)nn32)cc1 (stereo not drawn) | -4.8 | -5.3% | / | / | /
Cc1ccc(S(=O)(=O)NC(CC(C)C)C(=O)N2CCN(C/C=C/c3ccccc3)CC2)cc1 (stereo not drawn) | ? | -3.7% | ? | / | 8.28µM*
O=C(CCC(=O)N1CCOc2ccccc21)NC1CCN(Cc2ccccc2)CC1 | -10.4 | -1.8% | 30.9% | 1.8% | 10.0%
Cc1cc(C)cc(N=Cc2[nH]c3ccc(Br)c(Cl)c3c2O)c1 | 145.9 | ? | ? | ? | 1.47µM*
COc1c(O)cc2c(=O)oc3c(OC)c(O)cc4c(=O)oc1c2c34 | / | / | / | -21.6% | /
Cc1ccc(S(=O)(=O)c2nc(-c3ccccc3)oc2N2CCC(C(N)=O)CC2)cc1 | 70.3 | 14.1µM* | 13.1µM* | -3.0% | ?
SMILES | HCMV antiviral | Sm TGR block | Pf growth 96h | FBPA Giardia inh | Pf growth 48h
Cc1cc(C(=O)N/N=C/c2ccc(N(C)C)o2)cs1 | 10.5 | ? | 0.4% | / | -6.6%
C[C@@H](c1ccccc1)N1C[C@@H](COCc2ccccc2)Oc2cc(N3CCC[C@H]3C(N)=O)ccc2S1(=O)=O | 6.1 | / | / | / | /
Cn1c(=NC(=O)CCl)sc2ccccc21 | -99.4* | 25.1µM* | 5.22µM* | / | ?
COc1ccc(CCNC(=O)CN(c2ccccc2OC)S(=O)(=O)c2ccc(C)cc2)cc1 | 41.1 | 3.7% | 99.7% | 5.8% | 4.15µM*
CCCCN(C(=O)c1cccc(S(=O)(=O)N2CCN(C)CC2)c1)c1c(N)n(CCC)c(=O)[nH]c1=O | -8.7 | 0.8% | 19.3% | / | 33.3%
COc1ccc(-c2cc([N+](=O)[O-])ccc2OCC(=O)N(C)CC(=O)Nc2ccc(C)cc2)cc1 | 1.1 | -6.9% | 9.28µM* | / | 6.57µM*
O=C(CSc1nc2nn(-c3ccccc3)c(=O)c-2c2n1CCCCC2)Nc1ccc(F)c(F)c1 | 36.8 | / | / | / | /
N#Cc1c(-n2ncnc2-c2ccccc2Cl)sc2c1CCCCC2 | -0.2 | -4.7% | / | / | /
O=C(NC(=S)Nc1ccc(N2CCOCC2)cc1)c1ccco1 | 33.1 | 39.8µM* | 43.5% | ? | 131.6%
CCCOc1cccc(C2c3c(-c4ccccc4O)n[nH]c3C(=O)N2Cc2ccco2)c1 (stereo not drawn) | -71.9* | 13.7% | / | / | /
CC1(C)c2ccccc2N2CC(=O)N[C@@]21/C=C/C=C/c1ccccc1 | -65.6* | -1.0% | -27.2% | -5.8% | ?
O=C(c1cn(-c2ccccc2)nc1-c1cccnc1)N1CCN(S(=O)(=O)c2ccc(Cl)cc2)CC1 | -8.0 | / | / | / | /
O=C(c1cc(-c2ccc(F)cc2)on1)N1CCCCCC1 | 5.7 | 0.9% | 14.7µM* | 5.0% | 174.2%
O=C(NN=Cc1ccco1)C(=O)Nc1cccc(C(F)(F)F)c1 | -6.4 | / | / | / | /
CCn1cc(C(=O)O)c(=O)c2cc(F)c(N3CCN(C(=S)NC(=O)c4ccccc4Br)CC3)cc21 | ? | 0.2% | 5.22µM* | 5.3% | ?
Oc1cc2c(cc1CN1CCN(c3ccccc3F)CC1)OCO2 | 18.2 | 1µM* | ? | 0.1% | 9.28µM*
CNC1C(O)C(O)C(CO)O[C@H]1OC1C(O[C@@H]2C(O)C(O)[C@@H](N=C(N)N)C(O)C2N=C(N)N)OC(C)[C@]1(O)C=O (stereo partly drawn) | / | / | / | 9.8% | /
Cc1ccc(S(=O)(=O)Nc2ccc(=O)n(Cc3ccc(Cl)c(Cl)c3)c2)cc1 | 13.0 | 39.8µM* | 7.1% | ? | ?
O=C(Nc1ccon1)c1sc2cc(F)ccc2c1Cl | 27.1 | -24.2% | -8.0% | 12.3% | 158.0%
COc1ccc(NC(=O)CN(C)C(=O)c2c(-c3c(F)cccc3Cl)noc2C)cc1 | -30.1 | 17.7% | ? | / | ?
CC1(C)Cn2c(nnc2-c2cccc(O)c2)S1 | 3.0 | -0.1% | 11.7µM* | 14.4% | 44.1%
Cc1nnc2ccc(N3CCN(C(=O)c4ccccc4)CC3)nn12 | 7.8 | -5.6% | 35.3% | -4.9% | /
